# Assay results taken from PubChem BioAssay AID720651 (The Scripps Research Institute Molecular Screening Center, 2013).
# The other results are listed elsewhere or left out. Active and inactive are the calls of the source. No rule for the calls is given here.
# Experiment: binds r(CAG) RNA repeats in late stage dose response, late-stage follow-up, biochemical, fluorescence, dose response, powder samples (AID 720651)
# Conditions: r(CAG) RNA TO-PRO-1 dye displacement
structure (smiles),measurement,value
Cc1noc(NS(=O)(=O)c2ccc(NC(=O)c3oc4ccc(F)cc4c3C)cc2)c1C,IC50,1260 nM (active)
